TMEM16A act: TMEM16A chloride channel activators or potentiators, primary screen, cell-based, HTS; Anoctamin-1 (Mus musculus), Q8BHY3; HEK293 TMEM16A/YFP-H148Q/I152L, iodide quench fluorescence; stronger effect = lower value; B-score at 10 µM; hit rate 0.3% among 340,000; AID 623877, 2012;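 active means fluorescence-ratio B-score plate-corrected deviation score at least 3 library SD below zero, with starting fluorescence score within 5 deviations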;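 further: channel opened by trigger with iodide after compound preincubation; score built on the fluorescence ratio of max minus min over baseline; more negative score means more quench and so TMEM16A activation or potentiation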
Target sequence (Q8BHY3 whole entry, looked up): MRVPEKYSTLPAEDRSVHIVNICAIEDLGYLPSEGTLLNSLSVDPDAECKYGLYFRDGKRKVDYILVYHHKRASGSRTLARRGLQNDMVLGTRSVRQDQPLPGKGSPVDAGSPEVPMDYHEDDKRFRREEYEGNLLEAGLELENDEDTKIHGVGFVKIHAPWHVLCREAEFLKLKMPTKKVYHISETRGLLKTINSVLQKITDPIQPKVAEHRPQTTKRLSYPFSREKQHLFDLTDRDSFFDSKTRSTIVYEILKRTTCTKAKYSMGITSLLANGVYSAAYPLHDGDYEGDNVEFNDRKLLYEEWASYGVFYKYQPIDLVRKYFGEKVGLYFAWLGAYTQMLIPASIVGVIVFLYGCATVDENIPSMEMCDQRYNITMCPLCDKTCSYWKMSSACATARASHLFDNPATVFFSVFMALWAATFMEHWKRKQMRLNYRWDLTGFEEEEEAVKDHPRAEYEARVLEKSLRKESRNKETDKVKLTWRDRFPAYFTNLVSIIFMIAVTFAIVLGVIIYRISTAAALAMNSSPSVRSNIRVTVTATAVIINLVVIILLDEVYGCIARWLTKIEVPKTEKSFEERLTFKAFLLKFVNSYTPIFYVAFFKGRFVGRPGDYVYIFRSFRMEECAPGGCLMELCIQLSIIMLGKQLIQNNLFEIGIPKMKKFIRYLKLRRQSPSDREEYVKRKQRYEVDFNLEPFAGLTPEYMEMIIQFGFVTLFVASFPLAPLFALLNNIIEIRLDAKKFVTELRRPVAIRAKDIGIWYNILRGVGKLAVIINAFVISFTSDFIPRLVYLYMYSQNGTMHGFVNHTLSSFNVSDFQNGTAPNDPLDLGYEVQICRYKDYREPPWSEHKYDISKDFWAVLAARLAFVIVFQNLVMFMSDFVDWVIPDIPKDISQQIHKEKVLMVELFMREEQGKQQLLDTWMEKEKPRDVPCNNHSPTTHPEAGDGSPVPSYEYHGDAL
ANO1 block: TMEM16A chloride channel inhibitors, primary screen, cell-based, HTS; Anoctamin-1 (Mus musculus), Q8BHY3; HEK293 TMEM16A/YFP iodide influx fluorescence, ionomycin; normalized B-score (activity score, 25-100; higher = stronger inhibition) at 10 µM; hit rate 1.2% among 310,000;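 active means ratio plate-corrected score three or more library SD toward inhibition, starting fluorescence score within five deviations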;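 further: score derived from kinetic fluorescence span divided by baseline fluorescence per well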
CHT PAM: CHT positive allosteric modulators, primary screen, cell-based, membrane potential dye, choline EC20; High affinity choline transporter 1 (Homo sapiens), Q9GZV3; CHT-expressing cells; stronger effect = higher value; LV-AA mutant CHT in HEK293 cells; B-score at 10 µM; hit rate 0.49% among 310,000; AID 488977, 2010;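 active means initial fluorescence not abnormally high and integrated response B-score, plate-corrected, over 3 SD above library mean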
CHT inh: inhibitors of human choline transporter CHT; High affinity choline transporter 1 (Homo sapiens), Q9GZV3; CHT-expressing cells, membrane potential dye, choline response; stronger effect = lower value; B-score at 10 µM; hit rate 0.86% among 310,000; AID 488975, 2010;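 active means B-score over 3 SD under the library average, and starting fluorescence ratio not unusually high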;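 further: choline stimulus applied at its EC90 after an EC20 pre-addition; B-score computed on integrated fluorescence ratio after choline addition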
CHT act confirm: CHT activators, confirmation, cell-based, membrane potential dye, duplicate. shares compounds with CHT PAM. AID 504833, 2011. hit rate 91% among 2,500. CHT-expressing cells, membrane potential dye fluorescence (FDSS); % of choline EC20–EC90 response window; HEK293 expressing CHT LV-AA mutant; choline added at its EC20. activation, % at 10 µM;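 active means primary screen active, with duplicate mean activation above negative control mean plus 3 SD, cut at about 11% in these data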
HEK293 MP dye: membrane potential response in parental HEK293 cells, counter-screen for CHT activator project, cell-based, membrane potential dye; shares compounds with CHT PAM; membrane potential dye fluorescence (FDSS); measured after EC20 choline addition; ratio readout change at 10 µM, hits read low; hit rate 62% among 2,500; AID 623908, 2012;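 active means duplicate-averaged ratio beyond 3 SD from buffer wells, up or down, though filed actives are nearly all decreases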
* = called active by the depositor; i = inactive; / = no result shown. Shown are actives, neighbours in structure and some others; about 2.3% of the full set was active somewhere.

SMILES | TMEM16A act | ANO1 block | CHT PAM | CHT inh | CHT act confirm | HEK293 MP dye
CCCc1[nH]n(-c2ccc([N+](=O)[O-])cc2)c(=O)c1C=NCCCn1ccnc1 | i | i | i | i | 37* | -48*
Cc1cc(N2CCOCC2)nc(N2CCOCC2)n1 | i | i | i | i | 76* | -40*
O=C(NC1CC1)C1=C[C@@H](c2csc3ccccc23)C[C@@H](OCc2ccc(CO)cc2)O1 | i | i | i | i | / | /
COc1cccc(/C=N/NC(=O)C[n+]2ccccc2)c1O | i | i | i | i | / | /
CCOCCCn1c(=NC(C)=O)c(C#N)cc2c(=O)n3cccc(C)c3nc21 | i | i | i | i | 43* | -62*
COC(=O)c1cn(CCOc2ccccc2)c2ccccc12 | i | i | i | i | / | /
CCOCCCNc1ncnc2c1[nH]c1ccccc12 | i | i | i | i | / | /
Cc1ccc(-c2nc(CN(Cc3c(C)nn(C)c3C)C(C)C)c(C)o2)o1 | i | i | i | i | / | /
COc1ccc(CCN2C(=O)c3ccccc3NC2c2cc(Cl)c(O)c(OC)c2)cc1 (stereo unspecified) | i | i | 8.3* | i | 24* | i
CS(=O)(=O)N(Cc1ccccc1)c1ccc(C(=O)N2CCc3ccccc3C2)cc1 | i | i | i | i | / | /
CCn1nc(C)cc1-c1nnc(SCC(=O)Nc2ccccc2)n1CCCOC | i | i | i | i | / | /
CCN1c2ccccc2-c2nc3ccccc3n2C1c1cccs1 (stereo unspecified) | i | i | 7.4* | i | 45* | i
C=CCOC(=O)C1=C(C)NC(SCC(N)=O)=C(C#N)C1c1ccc(C)cc1 (stereo unspecified) | i | i | i | i | / | /
CCCOc1c(OC)cccc1C1CC(=O)Nc2cc3c(cc21)OCO3 (stereo unspecified) | i | i | i | i | / | /
CN(C(=O)CCc1ccccc1)c1nnc(-c2ccncc2)s1 | i | i | 7.4* | i | 28* | -30*
Cc1cc(C)nc(NC(=O)C(c2ccccc2)c2ccccc2)c1 | i | i | 6.9* | i | 40* | -35*
O=C(NCc1ccco1)c1ccc(-c2cccc(Cl)c2)o1 | i | i | i | i | / | /
O=c1c2c3c(sc2n2cnnc2n1CCc1ccccc1)CCCC3 | i | i | i | i | / | /
CN(C)C1=NC[C@H](Cc2ccccc2)N1CC1CCCCC1 | i | i | i | i | / | /
CCCCNC(=O)C1CCCN(S(=O)(=O)c2c(C)noc2/C=C/c2cccs2)C1 (stereo unspecified) | i | i | i | i | / | /
Cc1cccn2c(=O)c3cc(C(=O)NC4CCS(=O)(=O)C4)sc3nc12 (stereo unspecified) | i | i | 6.4* | i | 51* | -43*
Cc1ccc(C(=O)/C=C/Nc2cccc([N+](=O)[O-])c2)o1 | i | i | i | i | / | /
CCOC(=O)C(C)On1c(-c2ccccc2)nc2ccc([N+](=O)[O-])cc21 (stereo unspecified) | i | i | i | i | 16* | -20*
O=C(CSc1n[nH]c(-c2ccccc2Cl)n1)NC1CCCCC1 | i | i | i | i | / | /
Cc1cc(NC(=O)CCCSc2nc(-c3ccco3)cc(C(F)(F)F)n2)n(-c2ccccc2)n1 | i | i | i | i | 15* | i
SMILES | TMEM16A act | ANO1 block | CHT PAM | CHT inh | CHT act confirm | HEK293 MP dye
CCOC(=O)c1c(C)n(C)c2ccc(OC)c(NC(=O)CN3CCSCC3)c12 | i | i | i | i | / | /
Cc1cc(=O)n(C)c(=O)n1CCCCCCN1CCCC1 | i | i | i | i | 44* | -34*
c1csc(-c2nc3nc4ccccc4nc3n2Cc2ccc3c(c2)OCO3)c1 | i | i | 8.7* | i | 15* | i
CCN(CC)S(=O)(=O)c1ccc(NC(=O)c2ccccc2N(C)S(C)(=O)=O)cc1 | i | i | i | i | / | /
COc1cc(/C=C2\C(=N)N3N=C(S(C)(=O)=O)SC3=NC2=O)ccc1OS(=O)(=O)c1ccccc1 | / | i | i | i | / | /
O=C(C1CCN(Cc2ccc(F)cc2)CC1)N(CCc1ccccc1)Cc1ccccc1 | i | i | 6.8* | i | 29* | i
Nc1c2c(nc3ccccc13)CCCC2=O | i | i | i | i | / | /
CS(=O)(=O)C1=NSC2=NC(=O)/C(=C\c3cccn3-c3ccccc3Cl)C(=N)N21 | i | i | i | i | / | /
COc1ccc(-c2noc(CSc3nc4ccccc4c(=O)n3-c3ccccc3)n2)cc1OC | i | i | i | i | 14* | i
Cn1c(=O)[nH]c(=O)c2c1nc(N/N=C/c1ccncc1)n2Cc1ccc(Cl)cc1 | i | i | i | i | / | /
CCOC(=O)c1c(C)nc2ccccc2c1-c1ccccc1 | i | i | i | i | 16* | i
CCCc1cc(=O)oc2c3c(cc(OCC(=O)NCC4CCC(C(=O)O)CC4)c12)OC(C)(C)CC3 (stereo unspecified) | i | i | i | i | 7 | i
C#CCOCCOCCOCCNc1nc(N2CCOCC2)nc(N2CCN(C(=O)CCCCCCCCCCNC(=O)[C@@H]([C@H](C)CC)n3cc(CCCCCN)nn3)CC2)n1 | i | i | 8.4* | i | 6 | -32*
N=c1c2c3c(sc2ncn1CCN1CCOCC1)CCCCC3 | i | i | i | i | 69* | -32*
CCCC12CN(C(=O)c3ccc([N+](=O)[O-])cc3)CC(C)(CN(C(=O)c3ccc([N+](=O)[O-])cc3)C1)C2=O | i | i | i | i | 45* | i
Cc1cc(N2CCOCC2)nc(C(C)C)n1 | i | i | i | i | / | /
N=c1n(CCN2CCCC2)c2ccccc2n1CC(O)c1ccco1 (stereo unspecified) | i | i | i | i | 38* | -25*
O=C1CCCCCCCCCC/C(=N\O)CCCO1 | i | i | i | i | 14* | i
COc1ccccc1OCC(=O)Nc1cc2c(cc1C(=O)O)OCCCO2 | i | i | i | i | / | /
COc1ccc(CCC(=O)N2CCN(S(=O)(=O)c3cccc(Cl)c3)CC2)cc1 | i | / | / | / | / | /
N#Cc1ccc(CNC(=O)N2CCOCC2)cc1 | i | i | / | / | / | /
Cc1ccc(C)c(S(=O)(=O)N2CCN(C(=O)c3cc(S(=O)(=O)NCc4ccccc4)ccc3C)CC2)c1 | i | i | i | i | 22* | i
Cc1ccc(-n2c(C)cc(/C=N/NC(N)=S)c2C)cc1 | i | i | 14* | i | 33* | i
Cc1noc(C(=O)N2CCN(Cc3ccc4c(c3)OCO4)CC2)c1Cl | i | i | i | i | / | /

From PubChem
